Source: PubChem (several laboratories)
Most compounds without a hit are left out; they make up all but 4.9% or so of the library.
HSP90 refold inh: HSP90 inhibitors, primary screen, cell lysate, luminescence; Heat shock protein HSP 90 (rabbit reticulocyte lysate; luciferase refolding); Rabbit reticulocyte lysate, luciferase refolding luminescence, 3 h; inhibition, % at 5.6 µM; actives 0.91% (n = 290,000); AID 1789, 2009;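 active = inhibition above the screen-wide mean plus 3 SD, computed separately per campaign, cut at about 16% in these data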;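 note: 0% = DMSO wells and 100% = 60 µM geldanamycin wells; inhibitors lower the luminescence because luciferase stays unfolded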
MPTP block: mitochondrial permeability transition pore inhibitors, primary screen, biochemical, isolated mouse mitochondria, absorbance; actives 1.4% (n = 360,000); inhibition, % at 10 µM; AID 602449, 2012; Ca2+ swelling absorbance, 30 min;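 active = inhibition of 50% or more, scaled per plate between neutral and stimulator controls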;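 note: 0% = DMSO wells given calcium and 100% = 1 mM EGTA wells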
dFosB activator: activators of delta FosB homodimer, primary screen, biochemical, fluorescence polarization, TAMRA-CDK5 oligo, single point. purified delta FosB; percent of positive-control signal above neutral wells. activation, % at 25 µM. actives 0.99% (n = 340,000). AID 493131, 2011;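 active = mean activation above about 17%, with every replicate also reaching it, limit read from the data, passing the limit was not always enough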
Target sequence (P13346 whole entry, looked up): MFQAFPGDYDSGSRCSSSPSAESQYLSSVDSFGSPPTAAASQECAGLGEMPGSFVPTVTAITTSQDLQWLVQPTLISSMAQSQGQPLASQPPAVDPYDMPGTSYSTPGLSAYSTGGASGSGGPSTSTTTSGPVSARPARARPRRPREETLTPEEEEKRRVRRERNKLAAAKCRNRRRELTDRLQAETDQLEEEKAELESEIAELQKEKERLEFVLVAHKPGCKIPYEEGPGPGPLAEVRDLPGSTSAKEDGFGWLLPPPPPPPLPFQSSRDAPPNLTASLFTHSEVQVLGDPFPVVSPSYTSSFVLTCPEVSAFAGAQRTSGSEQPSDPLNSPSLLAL
HSF1 inh: HSF1 inhibitors in luciferase reporter cells, primary screen, cell-based, NIH3T3, luminescence; NIH3T3-HGL HSE-luciferase, MG132-induced, luminescence 8 h; active compounds read low; activity change, negative = inhibition, % at 7.5 µM (by protocol); actives 0.77% (n = 300,000); AID 2098, 2009;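 active = more than half of replicate wells show activity change below -50%, luminescence cut by over half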;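 note: luciferase reports HSF-1 transcriptional activity via heat shock element; 0% = median of DMSO wells and -100% = zero luminescence signal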
HSF-1 act: HSF-1 activators, primary screen, NIH3T3-HGL cells, MG132 stress, luminescence, single point; NIH3T3-HGL HSF-1 luciferase reporter, 8 h; 100% = twice DMSO control signal; activation, % at 9 µM; actives 1.7% (n = 300,000);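 active = mean replicate activation of at least 50% with a set share of replicates each reaching 50%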;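 note: 0% = median of the neutral control wells and 100% = twice that signal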
Platelet DG rel: inhibitors of platelet dense granule secretion, primary screen, cell-based, MLPCN, human platelets; human platelet-rich plasma, SFLLRN dense granule ATP release, luminescence; inhibition, %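 (compounds screened at 7.5 µM in platelet-rich plasma)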; actives 0.22% (n = 300,000); AID 1663, 2009;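 active = mean replicate score, as percent of positive control, at or above 50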
Starred values were filed as active, the others as inactive; ? = inconclusive; · = no result given.

SMILES	HSP90 refold inh	MPTP block	dFosB activator	HSF1 inh	HSF-1 act	Platelet DG rel
Cc1ccc(-c2ccc(CN3C(CC(C)C)C(=O)N(Cc4cn(CC5CCCCC5)nn4)CCS3(=O)=O)cc2)cc1 (stereo not drawn)	·	-1	·	·	·	·
Cc1cc(Cl)ccc1OCc1cn2cccnc2n1	-5	0	-10	78	94*	14
CSc1cccc(NC(=S)N2CCC(N(C)C3CCCC3)CC2)c1	-2	0	-4	-73*	-79	1
O=C(Nc1cccc(-c2ccc(F)cc2)c1)C1CCCN(C(=O)c2cscn2)C1 (stereo not drawn)	-3	-1	-11	-71*	-77	-5
COc1ccc(NC(=O)CCc2nnc3ccc(NCc4ccco4)nn23)cc1	-1	0	-4	-4	1	15
CC(C)(C)C(=O)OCc1nc(-c2ccc3c(c2)OCCO3)cs1	9	1	-9	-52*	-62	13
C=CCNC(=S)NNC(=O)c1cccn(Cc2ccc(Cl)c(Cl)c2)c1=O	3	0	-4	23	81*	-12
Cc1cc2oc(=O)cc(COC(=O)c3n[nH]c4ccccc34)c2cc1C	0	-1	-5	26	51*	3
Cc1cc(NC(=O)c2ccc3nc(C)sc3c2)no1	0	0	-12	-67*	-73	5
Cc1ccnc(NC(=O)C2CC(=O)N(c3ccc4c(c3)OCCO4)C2)c1 (stereo not drawn)	14	1	-5	8	28	10
Cc1cc(=O)[nH]c(N/N=C/c2c(C)nn(-c3ccccc3)c2C)n1	0	0	1	1	13	4
Fc1ccc(NC(=S)N/N=C/c2ccc(F)c(F)c2)cc1	-2	2	3	26	38	2
CCOC(=O)c1c(C)nc2c(C)cccn12	1	1	4	-89*	-92	-8
O=[N+]([O-])c1cccc(-c2ccc(C(=S)N3CCOCC3)o2)c1	1	2	-4	49	79*	-5
COc1ccc(NC(=O)OCCn2c([N+](=O)[O-])cnc2C)cc1	1	1	-5	-5	0	0
CCN(CC)CCNC(=O)c1ccc(Sc2ccc(C)cc2)c(NC(C)=O)c1	-3	-1	-2	-12	-6	1
CCN(C(=O)COC(=O)c1cc(-c2ccc3cc(OC)ccc3c2)nc2ccccc12)C1CCS(=O)(=O)C1 (stereo not drawn)	1	·	·	36	70*	15
COC(=O)c1ccccc1NC(=O)c1cccs1	1	0	-1	2	-9	14
O=[N+]([O-])c1ccc(Sc2cccc3cccnc23)c2cccnc12	0	1	-3	69	110*	-4
CCOC(=O)c1c(NC(=O)CSc2nnc(-c3c[nH]c4ccccc34)n2CCOC)sc2c1CCCC2	8	0	-14	10	10	-4
COC(=O)C(C)Oc1ccc(-c2nccc(-c3ccccn3)n2)cc1 (stereo not drawn)	4	0	-19	1	12	-2
CCOc1ccc(N2CSC(=S)N(c3ccc(OCC)cc3)C2)cc1	1	6	7	-65*	-71	-10
COc1cccc(NC2SC(=O)N(c3ccccc3)C2=O)c1 (stereo not drawn)	-1	1	0	35	59*	-18
Nc1ccccc1C(=O)NNc1c2ccccc2nc2ccccc12	2	15	1	13	13	8
O=C(c1ccco1)N1CCN(C(=O)C23CC4CC(CC(C4)C2)C3)CC1	1	0	0	-5	0	3
SMILES	HSP90 refold inh	MPTP block	dFosB activator	HSF1 inh	HSF-1 act	Platelet DG rel
Cc1cc(C)n(-c2ccc(NC(=O)C3CCCCN3C(=O)c3ccoc3C)cc2)n1 (stereo not drawn)	1	0	-9	-70*	-77	2
CC(C)Cc1nnc(NC(=O)CN2C(=O)NC3(CC(C)CC(C)(C)C3)C2=O)s1 (stereo not drawn)	·	-2	-23	-3	1	-7
O=C(/C(=C(\[O-])c1ccccc1)[n+]1ccc2ccccc2c1)c1ccc(Cl)cc1	2	8	-5	-57*	-66	10
C[C@@H](c1ccccc1)N1C[C@H](COCc2ccccc2)Oc2cc(N3CC[C@@H](O)C3)ccc2S1(=O)=O	·	1	·	·	·	·
CC(C)NC(=O)CN1CCN(C(c2cc3ccccc3o2)c2nnnn2C(C)(C)C)CC1 (stereo not drawn)	·	-1	·	·	·	·
CCc1noc(C)c1C(=O)Nc1ccc(S(=O)(=O)N2CCCC(C)C2)cc1 (stereo not drawn)	·	-2	-6	-2	-1	·
CCOC(=O)c1c(C)nc2c3ccccc3ccn12	0	0	-40	19	?	0
Cc1cc(N/C=C/C(=O)c2cccs2)ccc1F	3	-2	-4	37	64*	18
COc1ccc(NC(=O)c2ccc(-c3ccc([N+](=O)[O-])cc3)o2)cc1OC	-5	3	-14	-12	-15	-7
CCOC(=O)c1c(NC(=O)CSc2nnc(-c3c[nH]c4ccccc34)n2C)sc2c1CCCC2	0	0	-13	-56*	-65	-1
O=C(O)c1ccc(CN2C(=O)c3cccc4c([N+](=O)[O-])ccc(c34)C2=O)cc1	4	0	-5	-83*	-82	5
CCCC(=O)Nc1ccc(Cl)c(NC(=O)c2cccnc2)c1	2	0	-3	-87*	-89	22
Cc1onc(NC(=O)c2ccc(Cl)cc2Cl)c1Br	2	-2	-7	15	8	-1
Nc1nc(N)c(C=Nc2ccc(Br)cc2)c(Nc2ccc(Br)cc2)n1	3	2	108*	38	67*	-1
CC(C)(C)NC(=O)C(c1ccncc1)N(C(=O)c1csnn1)c1cccc2ccccc12 (stereo not drawn)	0	0	-4	11	14	-1
O=C(O)CCCCCCC1C(=O)NC(=O)N1CCC(O)C1CCCCC1 (stereo not drawn)	1	-3	-4	-5	-10	88*
COc1ccc(C(CNC(=O)c2cccc(S(=O)(=O)N3CCc4ccccc43)c2)N(C)C)cc1 (stereo not drawn)	·	3	-1	·	·	·
Oc1ccc(Cc2ccccc2)c2cccnc12	·	0	·	·	·	·
CC(=O)Oc1ccc(/C=N/NC(=S)Nc2ccccc2)cc1	-2	1	-14	-5	6	6
OCCCCNCc1ccc(OCc2ccc(Cl)cc2Cl)cc1	3	1	-5	8	15	-5
CC(=O)[C@]1(O)Cc2c(O)c3c(c(O)c2[C@@H](O[C@H]2C[C@H](N)[C@H](O)[C@H](C)O2)C1)C(=O)c1ccccc1C3=O	·	·	·	-79*	-79	1
O=C(CSc1ncnc2c1nnn2Cc1ccccc1)NC1CCCCC1	-1	0	14	66	80*	-5
